Experimental data published in the supplement of paper PMC10498489.
Among all 2,300 compounds or so, about 330 (14%) showed activity. Only a sample is shown. Unmarked numbers belong to inactive results.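 How the source made its calls: active = median modified Z-score above 1.96; inactive = 1.96 or below.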

These compounds were tested on HepG2 Srxn1-GFP reporter cells (+30 nM CDDO-Me) (assay: Srxn1-GFP intensity median modified Z-score relative to plate median; higher = stronger NRF2 / oxidative stress reporter activation, active = hit call of the paper). Conditions: 10 µM; exposure time: 24h.
How it was run: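 The modified Z-score of GFP intensity was computed per plate, and the median over replicates is reported. HepG2 Srxn1-GFP BAC reporter cells in three replicate plates were treated for 24 h with compound at 10 μM plus an NRF2 activator at 30 nM (≤0.1% DMSO). Per-cell cytoplasmic GFP came from confocal images, excluding those with under 100 cells, and scaling used 1.4826 × median absolute deviation.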

SMILES	Srxn1-GFP intensity median modified Z-score
COc1ccc(C(=O)NCc2ccc(CN(C)C)cc2)cc1OC	0.376
O=C1/C(=C/c2cccs2)CCC/C1=C\c1cccs1 [euspeclibcmpd465]	36.6 (active)
CCC(C)n1nccc1NC(=O)C(C)N1CCSCC1 (stereo not given)	0.365
CS(=O)(=O)c1ccc([C@H](O)[C@H](CF)NC(=O)C(Cl)Cl)cc1 [euspeclibcmpd827]	-0.193
COC1=C(C)C2CC(=O)O[C@@H]3C[C@H]4C(C)=CC(OC)C(=O)[C@]4(C)C(C1=O)[C@]23C (stereo not given in full) [euspeclibcmpd1498]	0.142
CCN(CC)CCCC(C)N=c1cc[nH]c2cc(Cl)ccc12 (stereo not given) [euspeclibcmpd325]	-0.157
NCCc1ccc(O)c(O)c1 [euspeclibcmpd2286]	9.36 (active)
NC(C(=O)C(=O)O)C(O)O (stereo not given) [euspeclibcmpd1337]	-0.207
CC1(C)C(=O)C=C[C@@]2(C)C1CC(=O)[C@]1(C)C2CC[C@@]2(C)[C@H](c3ccoc3)OC(=O)C3O[C@]321 (stereo not given in full) [euspeclibcmpd1588]	13 (active)
C=C1c2c(Cl)ccc(O)c2C(=O)C2C(=O)[C@]3(O)C(=O)C(C(N)=O)C(=O)C(N(C)C)[C@@H]3[C@@H](O)[C@H]12 (stereo partly drawn) [euspeclibcmpd381]	0.0643
COc1cc2oc3cc(OC)c(OC)c(C=CC(C)C)c3c(=O)c2c(O)c1CC=C(C)C [euspeclibcmpd1769]	-0.34
NCCc1ccc(O)c(O)c1 [euspeclibcmpd2150]	-1.01
COCCCCC(=NOCCN)c1ccc(C(F)(F)F)cc1 [euspeclibcmpd828]	-0.302
CCC1(O)C=C(OC2CC(N(C)C)C(O)C(C)O2)c2c(cc3c(O)c4c(O)ccc(O)c4c(O)c3c2O)C1C(=O)OC (stereo not drawn) [euspeclibcmpd1939]	97.7 (active)
CCOc1ccc(C(=O)c2ccc(OC)c(O)c2O)cc1 [euspeclibcmpd1975]	-0.333
CC(=O)OCC(OC(C)=O)C(OC(C)=O)C(OC(C)=O)C(OC(C)=O)C(COC(C)=O)OC(C)=O (stereo not given) [euspeclibcmpd1364]	-0.434
N#CCC(=O)NN [euspeclibcmpd1098]	3.08 (active)
CC(C)=CCC=C(C)C=Cc1c(C)c(O)c2ccccc2c1O [euspeclibcmpd1484]	-0.304

SMILES	Srxn1-GFP intensity median modified Z-score
N=c1[nH]c(=O)c2[nH]c(=O)cnc2[nH]1 [euspeclibcmpd1707]	-0.214
O=C(NCCN1CCOCC1)NC(=O)c1ccc(Cl)cc1	1.77
CCc1ccc2c(O)c3c(O)c4c(c(O)c3cc2c1C(=O)OC)C(=O)C=CC4=O [euspeclibcmpd1950]	1.63
COC(=O)C1CCN(C(=O)C(OC(=O)C2CCC(=O)NC2)C(C)C)CC1 (stereo not given)	0.378
O=C(O)/C=C/C=C/c1ccc2c(c1)OCO2 [euspeclibcmpd1736]	-0.462
Cc1cc2nc3c(=O)[nH]c(=O)nc-3n(C[C@@H](O)[C@@H](O)[C@@H](O)COP(=O)(O)O)c2cc1C [euspeclibcmpd2323]	-0.0697
O=C(O)c1cc(-c2ccccc2)nc2cc(Br)ccc12	1.37
N=c1[nH]c(N2CCCCC2)cc(N)[n+]1[O-] [euspeclibcmpd792]	-0.234
C[C@@H]1O[C@@H](OC[C@H]2OC(Oc3c(-c4ccc(O)c(O)c4)oc4cc(O)cc(O)c4c3=O)[C@H](O)[C@@H](O)[C@@H]2O)[C@H](O)[C@H](O)[C@H]1O (stereo not given in full) [euspeclibcmpd2149]	-0.139
N=c1c2c([nH]c3ccccc13)CCCC2 [euspeclibcmpd944]	-0.0541
CC(=O)O[C@H]1CC[C@@]2(C)C(C[C@@H](OC(C)=O)[C@]3(C)C2CC[C@@]2(C)[C@H](c4ccoc4)OC(=O)C4O[C@]423)C1(C)C (stereo not given in full) [euspeclibcmpd2319]	5.12 (active)
O=c1[nH]c(=O)n(C2C[C@H](O)[C@@H](CO)O2)cc1C(F)(F)F (stereo not given in full) [euspeclibcmpd660]	2.21 (active)
OCc1c[nH]c2ccccc12 [euspeclibcmpd1454]	0.00439
O=c1[nH]c(=O)n(C2C[C@@H](O)[C@@H](CO)O2)cc1F (stereo not given in full) [euspeclibcmpd516]	1.56
COc1cc(C)c2c(=O)c(-c3ccccc3)coc2c1 [euspeclibcmpd1711]	0.917
CC(=O)OC1CCC2(C)C(=CCC3C2CCC2(C)C(C(=O)O)CCC32)C1 (stereo not given)	0.226
Nc1ccc(S(=O)(=O)Nc2ccc([N+](=O)[O-])cc2)cc1	1.07
